A short description of assay [1]: qHTS RealTime-Glo MT Cell Viability Assay in HEK293 cells - 8 hour (AID 1224887). Note: top concentration of the series differs between compounds; nearly all actives have a fitted effect of over 50% in size. The procedure, abridged: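 Real-time viability in HEK293: signal arises when living cells convert a prosubstrate for NanoLuc in the medium, so luminescence tracks viable cell number. Compound (23 nL, DMSO) added 5 h post-seeding; kinetic reads at 0–40 h, 37 C.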
Background: qHTS replaces the single test concentration by a dilution series.

Assay [2] in a line: qHTS RealTime-Glo MT Cell Viability Assay in HepG2 cells - 0 hour (AID 1224889). Note: nearly all actives have a fitted effect of over 50% in size. The procedure, abridged: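 qHTS, HepG2, 600 cells/well, RealTime-Glo (NanoLuc + prosubstrate) added with cells; 5 h preincubation; DMSO compound addition; 37 C; luminescence at 0/8/16/24/32/40 h.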
A short description of assay [3]: A CellTox Green Cytotoxicity Assay to monitor cytotoxicity in HepG2 cells - 8 hour (AID 1224890). Note: nearly all actives have a fitted effect of over 45% in size. The procedure, abridged: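 Cells and non-lytic dye reagent are dispensed together (600 HepG2 cells/well) and incubated 5 h before DMSO compound transfer. Kinetic fluorescence is then recorded in the same wells during 40 h at 37 C.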
Assay [4] can be described thus: qHTS assay to identify small molecule antagonists of the estrogen receptor alpha (ER-alpha) signaling pathway using the BG1 cell line in the presence of 0.1 nM 17-beta-estradiol - cell viability counter screen (AID 1259241). Note: nearly all actives have a fitted effect of over 40% in size. Summed up:
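Estradiol-stimulated (0.1 nM) VM7Luc4E2 cells exposed to compounds 22 hr; viability measured by fluorescence of cleaved CellTiter-Fluor substrate after 30 min.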

Assay [5] can be described thus: qHTS assay to identify small molecule antagonists of the androgen receptor (AR) signaling pathway using the MDA cell line in the presence of 0.5 nM R1881 - cell viability counter screen (AID 1259242). Note: nearly all actives have a fitted effect of over 45% in size. The procedure, abridged: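 Steps: plate MDA-kb2 cells, rest 5 hr at 37C without CO2; pin in compounds in DMSO; add R1881 to 0.5 nM final; incubate 16 hr; add CellTiter-Fluor, 30 min; read fluorescence.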

The target of assay [6] is Estrogen receptor (Homo sapiens) (UniProt P03372). The experiment in a line: qHTS assay to identify small molecule antagonists of the estrogen receptor alpha (ER-alpha) signaling pathway using the BG1 cell line in the presence of 0.1 nM 17-beta-estradiol (AID 1259244). Note: nearly all actives have a fitted effect of over 50% in size. Summed up:
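Antagonist mode: compounds in DMSO are pinned onto VM7Luc4E2 reporter cells, 0.1 nM final 17beta-estradiol is added, and after 22 h at 37C luciferase luminescence is measured with ONE-Glo.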

Assay [7] in a line: qHTS assay to identify small molecule HDAC inhibitors (AID 1259364).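 Note: wild-type HCT-116 cells with endogenous class I/II HDAC activity; top concentration of the series differs between compounds; nearly all actives have a fitted effect of over 45% in size.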 Summed up: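 Cells (HCT-116, wild type) are seeded at 1,500 per well, incubated overnight, treated with compound in DMSO for 2 hr, then developed with HDAC-Glo I/II reagent for 30 min at room temperature.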
The nature of assay [8]: qHTS assay to identify small molecule HDAC inhibitors - cell viability counter screen (AID 1259365). Note: series mostly up to about 92 µM; nearly all actives have a fitted effect of over 50% in size. The procedure, abridged:
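After overnight seeding at 1,500 cells per well, wild-type HCT-116 cultures took up compounds in DMSO for 2hr at 37 C. Viable cell content came from luminescence with CellTiter-Glo.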

A short description of assay [9]: qHTS assay to identify small molecule antagonists of the sonic hedgehog signaling (Shh) pathway - cell viability counter screen (AID 1259367). Note: nearly all actives have a fitted effect of over 55% in size. Note: potency is the fitted concentration of half-maximal effect. Summed up:
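Viability was read by CellTiter-Fluor fluorescence in the same wells, reagent added 23 hr into compound treatment and incubated 1 hr at 37C. The 3T3 Gli1-Luc reporter cells (2,000/well) received conditioned medium after compound and ran 24 hr.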

Assay [10] is described as follows: qHTS assay to identify small molecule agonists of the sonic hedgehog signaling (Shh) pathway (AID 1259368; calls by dose curve;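 note: NIH/3T3-derived 3T3Gli1-Luc cells carrying a stable Gli1-driven firefly luciferase reporter; series mostly up to about 92 µM; nearly all actives have a fitted effect of over 15% in size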). Summed up: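 Cells of a mouse NIH/3T3 clone stably expressing luciferase under the Gli1 transcriptional response element are exposed to test chemicals for 24 hr at 37 C. Pathway activation is detected as a rise in luminescence.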
Assay [11] in a line: qHTS assay to identify small molecule antagonists of the sonic hedgehog signaling (Shh) pathway (AID 1259369; calls by dose curve; note: nearly all actives have a fitted effect of over 45% in size; note: potency is the fitted concentration of half-maximal effect). The procedure, abridged:
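Cells are plated and held 4hr at 37 C, compounds (DMSO) are pinned in, conditioned medium is added to stimulate the pathway, and after 24hr luciferase reagent is added for 30min before luminescence is read.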

Assay [12] deals with Estrogen receptor beta (Homo sapiens) (UniProt Q92731). The experiment in a line: qHTS assay to identify small molecule agonists of the estrogen receptor beta (ER-beta) signaling pathway (AID 1259377; active = well fitted activation curve with a large enough effect in the signal ratio in the repeat runs, not every such curve was filed as active; the % refers to the signal ratio). The procedure, abridged:
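Read-out: beta-lactamase FRET fluorescence. Cell line: ER-beta-UAS-bla HEK293T in 2% charcoal-stripped FBS. Exposure: 16 hr at 37C. Substrate step: 2 h at room temperature.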

The nature of assay [13]: qHTS assay to identify small molecule phospholipidosis (PLD) inducers (AID 1259344; active = well fitted curve in the direction sought with a large enough effect; an effect the other way counts as inactive or inconclusive). Summed up: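 Phospholipid accumulation was scored by imaging: fixed, Hoechst-counterstained HepG2 cells stained with LipidTOX Red after 24 h compound exposure at 37 C. Read-outs were pit count and pit intensity per well or per cell, with amiodarone and DMSO controls.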
Assay [14] is described as follows: qHTS assay to identify small molecule agonists of the sonic hedgehog signaling (Shh) pathway - cell viability counter screen (AID 1259366). The procedure, abridged:
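Same-well cytotoxicity read. Gli1-Luc reporter 3T3 cells; compounds 24hr, 37C/5% CO2; CellTiter-Fluor fluorescence.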

Records with an inconclusive call do not appear. Active and inactive are the calls of the source. Unless noted, calls come from the whole dose curve; as a rule, active = well fitted curve in the direction sought with a large enough effect in the repeat runs; inconclusive = weak or mixed curves; inactive = no such curve, though single readings can be large; an effect the other way counts as inactive or inconclusive.

Chain of Estrogen receptor beta (Homo sapiens) (Q92731 whole entry, looked up): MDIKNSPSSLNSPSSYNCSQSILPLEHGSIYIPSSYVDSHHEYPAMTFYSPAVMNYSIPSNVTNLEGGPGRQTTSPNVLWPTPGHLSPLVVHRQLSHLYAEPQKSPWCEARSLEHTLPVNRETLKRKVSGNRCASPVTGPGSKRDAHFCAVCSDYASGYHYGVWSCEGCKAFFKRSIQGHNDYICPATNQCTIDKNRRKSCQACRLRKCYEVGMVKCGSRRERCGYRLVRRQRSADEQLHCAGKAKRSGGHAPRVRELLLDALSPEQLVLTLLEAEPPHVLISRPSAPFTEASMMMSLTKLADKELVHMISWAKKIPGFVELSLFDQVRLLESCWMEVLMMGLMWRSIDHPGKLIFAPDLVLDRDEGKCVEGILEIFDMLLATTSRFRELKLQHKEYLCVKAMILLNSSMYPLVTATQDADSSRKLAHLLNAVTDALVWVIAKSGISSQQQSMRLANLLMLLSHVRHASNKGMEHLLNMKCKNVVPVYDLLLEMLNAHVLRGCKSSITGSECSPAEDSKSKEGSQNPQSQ
Chain of Estrogen receptor (Homo sapiens) (P03372 whole entry, looked up): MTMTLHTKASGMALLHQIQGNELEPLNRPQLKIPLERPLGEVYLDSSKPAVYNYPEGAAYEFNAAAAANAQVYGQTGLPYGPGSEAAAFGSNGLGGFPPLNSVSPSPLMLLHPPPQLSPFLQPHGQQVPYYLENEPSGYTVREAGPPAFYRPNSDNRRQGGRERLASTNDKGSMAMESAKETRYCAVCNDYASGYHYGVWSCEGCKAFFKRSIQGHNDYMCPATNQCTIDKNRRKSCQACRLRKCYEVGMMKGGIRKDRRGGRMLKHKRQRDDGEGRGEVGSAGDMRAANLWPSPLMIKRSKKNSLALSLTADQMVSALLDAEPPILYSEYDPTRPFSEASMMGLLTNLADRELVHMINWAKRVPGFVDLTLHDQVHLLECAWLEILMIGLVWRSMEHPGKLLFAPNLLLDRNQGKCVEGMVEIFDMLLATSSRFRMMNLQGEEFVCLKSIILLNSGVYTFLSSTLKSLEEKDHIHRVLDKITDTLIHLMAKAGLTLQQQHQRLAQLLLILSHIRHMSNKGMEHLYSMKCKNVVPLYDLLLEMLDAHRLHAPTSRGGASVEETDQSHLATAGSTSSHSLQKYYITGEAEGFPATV

Turning to `O=C(Cl)c1ccc(Cl)cc1Cl`, the Potency entry in [1], in assay [2], in assay [3], in assay [4], in assay [5] and in assay [6] was “inactive” throughout. The Potency entry in [7], in assay [8], in assay [9], in assay [10] and in [11] was “inactive” in each case. In [12], the outcome was inactive.

For the compound `CC(C)=CCC/C(C)=C/CC/C(C)=C/CC/C(C)=C/CC1=C(C)C(=O)c2ccccc2C1=O`, the Potency result in [13] is “inactive”.

Consider `N[C@@H](Cc1cnc[nH]1)C(=O)O`, for which the Potency result in assay [13] was “inactive”.

In the case of `NC(=O)[C@@H]1CCCN1C(=O)[C@H](Cc1cnc[nH]1)NC(=O)[C@@H]1CCC(=O)N1`, the Potency entry in assay [13] is “inactive”.

As for `CS(=O)(=O)c1ccc([C@@H](CC2CCCC2)C(=O)Nc2cnccn2)cc1Cl`, in assay [14], the Potency is 21.7 µM (active).

On to `Nc1ccc(N)c([N+](=O)[O-])c1`, for which the Potency in assay [14] is 27.3 µM (active); in assay [9], 21.7 µM (active); in assay [11], 8.63 µM (active).

On to `O=C1Cc2ccccc2C1`, for which the Potency result in assay [11] was “inactive”.

(Values after PubChem BioAssay (Tox21).)
